The whole screen tested about 87,000 compounds, of which about 360 (0.41%) were called active. The sample holds actives, similar compounds and a random draw of the others, so the mix is not that of the screen. No stated cut-off is given here; in the data, active means cytotoxicity above about 50%; inactive means the rest.

The assay is described as follows: cytotoxicity in HT1080 fibrosarcoma cells, cell-based, fluorescence readout (AID 620).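 Further: cells exposed to compound overnight then 4 h with Alamar Blue; 0% = vehicle DMSO and 100% = killing control.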 Conditions: HT1080 viability, at 10 µM, stronger effect = higher value.
Regarding `O=C1CCC(=O)N1c1ccccc1-c1ccccc1`, the cytotoxicity was -0.5% (inactive).

`O=C(N/N=C/C(Br)=C\c1ccccc1)c1n[nH]c2c1CCC2`: the cytotoxicity was 66.5% (active).

On to `CC1CCCCC1NC(=O)CCn1c(=O)oc2ccccc21` (stereo not given), for which the cytotoxicity is -4% (inactive).

`CCN1/C(=C/c2ccc3ccccc3[n+]2CC)C=Cc2ccccc21`: the cytotoxicity is 54.3% (active).

On to `CCOC(=O)CNc1c(-c2ccccc2)nc2ccc(Cl)cn12`, for which the cytotoxicity was 24.2% (inactive).

Turning to `COc1cc2c(C(=O)N3CCN(c4cccc(Cl)c4)CC3)cn(C)c(=O)c2cc1OC`, the cytotoxicity was 20.5% (inactive).

Regarding `Cc1cc(C)n(Cc2ccccc2F)c(=O)c1C#N`, the cytotoxicity was 4.8% (inactive).

With `CCOC(=O)COc1cccc2c(=O)n(CC(=O)NCc3ccc4c(c3)OCO4)ccc12`, the cytotoxicity is 13.3% (inactive).

As to `COc1ccc(OC)c(NS(=O)(=O)c2ccc3c(c2)n(C)c(=O)n3C)c1`, the cytotoxicity was -7.2% (inactive).

With `c1ccc(-c2cn3c(n2)CCc2ccc4cccnc4c2-3)cc1`, the cytotoxicity was 37% (inactive).

Take `COC(=O)C1=C(COc2ccccc2)NC(=O)NC1c1ccc2ccccc2c1` (stereo not given): the cytotoxicity is -5.7% (inactive).

`Oc1ccc(Nc2nc(-c3ccc(O)cc3)cs2)cc1`: the cytotoxicity was 2.8% (inactive).

In the case of `Cc1oc2cc(O)cc(C)c2c(=O)c1-c1cnn(-c2ccccc2)c1`, the cytotoxicity was 33.9% (inactive).

As for `CC(C)N(c1ccccc1)c1ccc(NC(=O)C2CCCO2)cc1` (stereo not given), the cytotoxicity is -3.8% (inactive).

As to `O=C(O)CCc1ccc(-c2cccs2)n1CCC(=O)O`, the cytotoxicity was -6.8% (inactive).

Consider `CCOC(=O)c1ccccc1NS(=O)(=O)c1ccccc1`, for which the cytotoxicity is 37% (inactive).

As for `COc1cc(C(=O)Nc2nnc(CC(=O)N3CCOCC3)s2)cc(OC)c1OC`, the cytotoxicity is -1% (inactive).

For `COc1ccccc1-n1cnc2cc(C(=O)NCc3ccco3)ccc21`, the cytotoxicity is -2.4% (inactive).

Regarding `O=[N+]([O-])/C(C(Cl)=C(Cl)Cl)=C(\Nc1ccc(F)cc1)n1cncn1`, the cytotoxicity is 10.6% (inactive).

Take `COC(=O)COc1ccc(S(=O)(=O)Nc2cc(OC)ccc2OC)cc1`: the cytotoxicity is 2.6% (inactive).

Take `CCN(CC)Cc1c(-c2ccccc2)[nH]c2ccc(C)cc2c1=O`: the cytotoxicity is 5.1% (inactive).

For the compound `COc1ccc(NS(=O)(=O)c2cc(C)ccc2NC(=O)c2cc(C)oc2C)cc1`, the cytotoxicity was 67.9% (active).

Take `C/C=C/COC(=O)c1[nH]c2c(c1C)C(=O)CC(c1ccco1)C2` (stereo not given): the cytotoxicity is 65.5% (active).

As to `O=C(O)C1C2CCC(O2)C1C(=O)Nc1cnn(Cc2ccccc2)c1` (stereo not given), the cytotoxicity is 13% (inactive).

Turning to `Cn1c(=O)c(=O)n(C)c2cc(S(=O)(=O)N3CCc4ccccc43)ccc21`, the cytotoxicity is -4% (inactive).

Turning to `CCOc1ccc2nc(-c3ccccc3)[nH]c2c1`, the cytotoxicity was 66.7% (active).

As for `CCCCCCc1ccc(-c2ncc(N)cn2)cc1`, the cytotoxicity is 97.1% (active).

For `CN1C(=O)CC(Sc2ncccc2C(=O)O)C1=O` (stereo not given), the cytotoxicity is 1.8% (inactive).

Turning to `N#Cc1cccc(Cn2nnc(-c3ccccc3)n2)c1`, the cytotoxicity was 13.7% (inactive).

Turning to `Cc1cc(C)c2nc(SCC(=O)Nc3ccccc3N3CCOCC3)c(C#N)cc2c1`, the cytotoxicity is 4.9% (inactive).

Turning to `COc1ccc(NC(=O)CC(=O)Nc2ccc(OC)cc2OC)c(OC)c1`, the cytotoxicity was -3.5% (inactive).

On to `CCc1ccc2nc(SCC(=O)N3CC(=O)Nc4ccccc43)c(C#N)cc2c1`, for which the cytotoxicity was -5.8% (inactive).

Take `CCn1c(SCC(=O)c2cc(C)n(-c3ccc(C(=O)OC)cc3)c2C)nnc1-c1cccnc1`: the cytotoxicity is 69.6% (active).

For `COC(=O)c1ccccc1S(=O)(=O)C(C)(C)C`, the cytotoxicity is 7.6% (inactive).

Regarding `O=C(CSc1ncn[nH]1)Nc1ccccc1Sc1ccc(Cl)cc1`, the cytotoxicity is 41.7% (inactive).

`CC(=O)Oc1ccc(C)cc1-n1nc2ccccc2n1`: the cytotoxicity is -18.3% (inactive).

Regarding `CC(/C=N/NC(=O)c1ccc(Br)cc1)=C\c1ccccc1`, the cytotoxicity is -15.4% (inactive).

For `CN(C(=O)c1cc2n(n1)C(C(F)(F)F)CC(c1ccco1)N2)c1ccccc1` (stereo not given), the cytotoxicity was 56.4% (active).

On to `Cn1nc(-c2ccccc2)c(-c2nc(-c3cccc(C(F)(F)F)c3)no2)c1Cl`, for which the cytotoxicity is 6.9% (inactive).

As for `O=C(NCC(c1cccnc1)N1CCN(c2ccccc2F)CC1)c1ccccc1` (stereo not given), the cytotoxicity was -1.1% (inactive).

As for `Cc1cc(C(=O)CSc2nncs2)c(C)n1-c1ccc2c(c1)OCO2`, the cytotoxicity is 24.4% (inactive).

In the case of `O=C(CSCCc1ccccn1)Nc1ccccn1`, the cytotoxicity is 3.4% (inactive).

`COc1cc(C2C3=C(Nc4ncnn42)c2ccccc2CC3)cc(OC)c1OC` (stereo not given): the cytotoxicity was 63.8% (active).

For `COc1ccccc1NS(=O)(=O)c1ccc(Cl)cc1`, the cytotoxicity is 11.9% (inactive).

As for `CCCn1c(=N)c(C(=O)NC2CCCC2)cc2c(=O)n3cccc(C)c3nc21`, the cytotoxicity is 9.1% (inactive).

As for `O=S(=O)(c1cccc(-c2csc(-c3ccccc3)n2)c1)N1CCOCC1`, the cytotoxicity is 2% (inactive).

As for `COc1ccc(C(=O)N2CCN(c3cccc(Cl)c3)CC2)c(OC)c1`, the cytotoxicity was 15.6% (inactive).

Regarding `O=C(c1cc2ccccc2oc1=O)N(Cc1cccs1)C1CCS(=O)(=O)C1` (stereo not given), the cytotoxicity was 3.4% (inactive).

Regarding `N#CC1=C(N)Oc2c(ccc3cccnc23)C1c1cccnc1` (stereo not given), the cytotoxicity was 39.8% (inactive).

For `O=C(Nc1cc(C(F)(F)F)ccc1N1CCOCC1)c1ccc[n+]([O-])c1`, the cytotoxicity is 8.9% (inactive).

Take `Cc1nn(-c2ccccc2)c(N2CCCC2)c1/C=N/n1cnc2scc(-c3ccccc3)c2c1=O`: the cytotoxicity was -0.7% (inactive).

For the compound `CN(C)CCNS(=O)(=O)c1ccc(Cl)cc1`, the cytotoxicity was -7.5% (inactive).

Consider `CCN1CC=C2C(C#N)=C(N)C(C#N)(C#N)[C@H](c3ccoc3)[C@H]2C1`, for which the cytotoxicity is -2.2% (inactive).

Consider `Nc1nonc1C(=O)NCCNCc1ccccc1OCc1ccccc1F`, for which the cytotoxicity was 0.5% (inactive).

Regarding `Cc1cc(C)c2c(c1)cc(C)c1nnc(SCC(=O)Nc3cc(C)on3)n12`, the cytotoxicity is 20.3% (inactive).

As for `C=CCn1c(NC)cc(=O)n(C)c1=O`, the cytotoxicity is 9.8% (inactive).

With `CCOC(=O)c1ccccc1NS(=O)(=O)c1ccc(OCC)cc1`, the cytotoxicity was 55.2% (active).

On to `COc1ccccc1CC(=O)N1CCN(c2cccc(C(F)(F)F)c2)CC1`, for which the cytotoxicity was -8.5% (inactive).

Take `CCOc1ccccc1NC(=O)N1CCC(c2nc3ccc(C)cc3[nH]2)CC1`: the cytotoxicity was -20.4% (inactive).

For the compound `C/C(=N\NC(=O)c1ccccn1)C12CC3CC(CC(C3)C1)C2`, the cytotoxicity is -0.9% (inactive).

In the case of `CCc1cccc(CC)c1NC(=O)CSc1nnc(C(C)C)n1CC`, the cytotoxicity is 0.9% (inactive).

Regarding `CCCCS(=O)(=O)/C=C\C=C/S(=O)(=O)CCCC`, the cytotoxicity is 94% (active).

As for `CCCCOc1ccc(CSc2nncn2N)cc1`, the cytotoxicity was 0.8% (inactive).

For the compound `O=C(NC1CC1)c1sccc1-n1cccc1`, the cytotoxicity is 4% (inactive).

Turning to `O=C(CCc1nc(-c2ccccc2)no1)NCc1ccco1`, the cytotoxicity was 6.9% (inactive).

For `CCOC(=O)c1nc(N)c(=O)n(-c2ccc(C)cc2)n1`, the cytotoxicity is 5.9% (inactive).

Turning to `Cc1nnc2sc(-c3cc4ccccc4o3)nn12`, the cytotoxicity was 0.8% (inactive).

Consider `CCC(C)NC(=O)CNS(=O)(=O)c1ccc(C)cc1` (stereo not given), for which the cytotoxicity is 1.4% (inactive).

With `COc1ccc(-c2cc(C(F)(F)F)nc(S(C)(=O)=O)n2)cc1`, the cytotoxicity is 11.7% (inactive).

In the case of `COCc1cc(C)nc(SCC(=O)Nc2cccc(C)c2C)c1C#N`, the cytotoxicity was -2% (inactive).

As for `Cc1cc(=O)c2ccccc2[nH]1`, the cytotoxicity is 26.5% (inactive).

With `CCSc1nnc(NC(=O)c2ccc(Br)s2)s1`, the cytotoxicity was 68.3% (active).

With `Cc1ccsc1C1NC(=O)c2c(sc3c2CCN(C)C3)N1` (stereo not given), the cytotoxicity was 9.6% (inactive).

As to `COc1ccc(NC(=O)c2cc(-c3ccccc3OC)on2)cc1`, the cytotoxicity is 38.4% (inactive).

In the case of `COc1ccc(S(=O)(=O)CCC(=O)NCCc2ccc(C)cc2)cc1`, the cytotoxicity is -7.2% (inactive).

On to `C/C=C/COC(=O)c1[nH]c2c(c1C)C(=O)CC(c1ccc(N(C)C)cc1)C2` (stereo not given), for which the cytotoxicity was -0.3% (inactive).

As to `Cc1cc(-n2c(C)cc(C(=O)COc3ccc4ccc(=O)oc4c3)c2C)no1`, the cytotoxicity was 7.7% (inactive).

Take `CC1(C)OC(=O)N(c2ccccc2)C12C=Cc1cc(Br)ccc1O2` (stereo not given): the cytotoxicity is -10.5% (inactive).

Consider `Fc1ccc(Br)cc1C1C=C(c2ccc(Br)s2)Nc2ncnn21` (stereo not given), for which the cytotoxicity is 62.6% (active).

For the compound `Cc1oc2c(c1C(=O)Nc1cccc(C(=O)O)c1)CCCC2`, the cytotoxicity was 9.3% (inactive).

With `CC(C)(C)c1ccc(C(O)CCCN2CCC(C(O)(c3ccccc3)c3ccccc3)CC2)cc1` (stereo not given), the cytotoxicity was 93.4% (active).

For `COc1ccc(NC(=O)c2nc3nccc(C)n3n2)cn1`, the cytotoxicity is 10.5% (inactive).

For the compound `COc1ccc(C2=NOC(C(=O)NCc3cccs3)C2)cc1` (stereo not given), the cytotoxicity was 7.4% (inactive).

For `CNC(=O)[C@@]1(Cc2ccccc2)C=C[C@@H](C)N1C(=O)OC`, the cytotoxicity was -24.6% (inactive).

With `CCc1nc2c(sc3nc4c(cc32)COC(C)(C)C4)c(=O)n1Cc1ccco1`, the cytotoxicity was 1.2% (inactive).

As to `O=C(Nc1ccccn1)C(=O)N1CCCCC1`, the cytotoxicity was 4.7% (inactive).

With `O=C(NCc1ccc(F)cc1)C1CCN(C(=O)NCc2ccccc2)CC1`, the cytotoxicity is -1% (inactive).

Regarding `C=CCn1c(SCc2c(C)noc2C)nc2cc(C(=O)O)ccc2c1=O`, the cytotoxicity was 25.6% (inactive).

Take `Cc1cc(=O)[nH]c(N2CCc3ccccc3C2)n1`: the cytotoxicity is 1.4% (inactive).

As for `CCCCc1ccc(-c2nc(N)n[nH]2)cc1`, the cytotoxicity was 5.5% (inactive).

With `CCOC(=O)c1c(C)[nH]c(C(=O)COC(=O)CNC(=O)C2CCCCC2)c1C`, the cytotoxicity is 0.3% (inactive).

In the case of `O=S(=O)(c1ccc(S(=O)(=O)N2CCCC2)cc1)N1CCCCCC1`, the cytotoxicity is 1.4% (inactive).

Turning to `COc1ccc2c(c1OC)C(=O)N1c3cccc(Cl)c3C(=O)OC21` (stereo not given), the cytotoxicity was 14.4% (inactive).

In the case of `Nc1ccc2nc(-c3ccccn3)[nH]c2c1`, the cytotoxicity is 18.5% (inactive).

As to `COc1ccc(NC(=O)/C(Cl)=C(/Cl)S(=O)Cc2ccccc2)cn1` (stereo not given), the cytotoxicity is 95.5% (active).

With `COc1cccc(-c2ccc(=O)n(CC(=O)NCCN3CCOCC3)n2)c1`, the cytotoxicity is -0.6% (inactive).

In the case of `Cc1ccc2nc(SCC(=O)Nc3cc(C(F)(F)F)ccc3N3CCOCC3)[nH]c2c1`, the cytotoxicity is 62.5% (active).

Take `c1cc2c(cc1C1CCCCC1)c1c3n2CCCNC3CCC1` (stereo not given): the cytotoxicity is 69.7% (active).

On to `CCC(C(=O)c1ccc(O)cc1)c1ccccc1` (stereo not given), for which the cytotoxicity was -4% (inactive).

As to `Cc1c(C(=O)OCC2CCCO2)[nH]c2c1C(=O)CC(c1ccc(N(C)C)cc1)C2` (stereo not given), the cytotoxicity is -2.7% (inactive).

The values above are taken from PubChem BioAssay AID620 (Sanford-Burnham Center for Chemical Genomics, 2007).
